Source: PubChem BioAssay

Each molecule was assayed against E3 ubiquitin-protein ligase XIAP (Homo sapiens) (UniProt P98170) (assay: XIAP binders, primary screen, biophysical, small-molecule microarray, fluorescence 635 nm (AID 1181;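 also: score merges 667 nm emission and signal to noise over triplicate slides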)). Conditions: small-molecule microarray binding, higher = more signal.
E3 ubiquitin-protein ligase XIAP (Homo sapiens), sequence (P98170 whole entry, looked up): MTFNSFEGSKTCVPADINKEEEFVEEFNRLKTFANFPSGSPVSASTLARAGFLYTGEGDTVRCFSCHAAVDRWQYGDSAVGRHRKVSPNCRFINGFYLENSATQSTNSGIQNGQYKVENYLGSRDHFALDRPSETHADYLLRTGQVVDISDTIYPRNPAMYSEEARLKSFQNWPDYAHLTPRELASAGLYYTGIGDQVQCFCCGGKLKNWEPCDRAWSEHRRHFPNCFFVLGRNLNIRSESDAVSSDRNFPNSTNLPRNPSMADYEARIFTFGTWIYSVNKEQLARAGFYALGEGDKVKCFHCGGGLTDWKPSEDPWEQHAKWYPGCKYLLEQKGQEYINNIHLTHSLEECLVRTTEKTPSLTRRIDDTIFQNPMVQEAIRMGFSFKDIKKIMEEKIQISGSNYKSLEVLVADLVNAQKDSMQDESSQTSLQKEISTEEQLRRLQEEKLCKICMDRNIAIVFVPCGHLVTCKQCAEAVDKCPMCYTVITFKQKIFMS

| Compound | composite z-score |
| --- | --- |
| O=C(N1CCCCC1)[C@]1(Cc2ccccc2)N=C(c2ccc(OCCCO)cc2)O[C@@H]1c1ccccc1 | 0.205 |
| CCOC(=O)[C@H]1C/C=C/C[C@H](C(=O)OCC)C(=O)O[C@H]2[C@@H](OC)O[C@H](CO)[C@@H](OC(=O)c3c(OC)cccc3OC)[C@@H]2OC1=O | -0.102 |
| C=C(CCCC)/C(=C/C[C@H](OC(=O)c1ccncc1)c1ccccc1OCCO)c1cnc2ccccc2c1 | -0.252 |
| CCN(CC)c1ccc(N2CC=CC34O[C@@H]5C=CCCOC(=O)C5[C@H]3C(=O)N(CCCCCCO)[C@@H]4C2=O)cc1 (some centres not stated) | 0.127 |
| COC(=O)[C@@]1(Cc2ccc(OC)cc2)[C@H]2c3cc(C(=O)N4CCCC4)n(CCN4CNCC4=O)c3C[C@H]2CN1C(=O)c1ccccc1 | 0.778 |
| CCC(CC)C(O)C1C=CC2C(=O)NC(=O)C2N1Nc1ccccn1 (configuration not stated) | 0.162 |
| O=C(CS)NCCCCCCNC(=O)[C@@H]1C[C@@H]2C(=O)NCC(=O)N2[C@@H]1c1cccc(OCCO)c1 | 0.0346 |
